Calls of active or inactive are those of the source. The calls were made as follows: active = hit-call score of the fitted dose curve at least 0.9, where 1 is the maximum; inactive = score below 0.9.
Columns and labels:
[1] = ATG_CRE_CIS: Attagene CIS-FACTORIAL HepG2 Assay for human cAMP Responsive Element (CRE) binding protein 3 (AID 2282926); conditions: HepG2 CRE cis-reporter, Attagene multiplexed mRNA; actives raise or lower the signal
Outline: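 Assay format: transient reporter transfection of HepG2, 24 h treatment, total RNA isolation with DNase I step. Reporter abundance read by fluorescence after PCR and capillary separation; DMSO-normalised gain or loss fitting.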

[2] = ATG_CMV_CIS: Attagene CIS-FACTORIAL HepG2 Assay for human CMV (Internal Marker) (AID 2282928); conditions: HepG2 CMV promoter reporter, transcription factor profiling; actives raise or lower the signal;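 also: endpoint acts as a background internal control marker rather than a target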
Outline: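 24 h chemical treatment, HepG2 with transient multi-reporter transfection; RNA → oligo(dT) RT → PCR → 6-FAM extension → HpaI digest → CE fluorescence. Bidirectional fit, DMSO negative control.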

[3] = ATG_DR4_LXR_CIS: Attagene CIS-FACTORIAL HepG2 Assay for human Liver X Receptor (LXR), DR4 submotif (AID 2282929); conditions: HepG2 Attagene DR4 cis-reporter, mRNA transcription; actives raise or lower the signal
Outline: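 Transiently transfected HepG2 liver cells; cis-regulated reporters; 24 h dosing. RT-PCR plus CE read-out of reporter mRNA. DMSO baseline, bidirectional curve fitting.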

[4] = molecular target: Aryl hydrocarbon receptor (Homo sapiens) (UniProt P35869); experiment: ATG_Ahr_CIS: Attagene CIS-FACTORIAL HepG2 Assay for human Aryl Hydrocarbon Receptor (Ahr) (AID 2282930); conditions: HepG2 AhR cis-factorial reporter transcription; actives raise or lower the signal
Sequence of Aryl hydrocarbon receptor (Homo sapiens) (P35869 whole entry, looked up): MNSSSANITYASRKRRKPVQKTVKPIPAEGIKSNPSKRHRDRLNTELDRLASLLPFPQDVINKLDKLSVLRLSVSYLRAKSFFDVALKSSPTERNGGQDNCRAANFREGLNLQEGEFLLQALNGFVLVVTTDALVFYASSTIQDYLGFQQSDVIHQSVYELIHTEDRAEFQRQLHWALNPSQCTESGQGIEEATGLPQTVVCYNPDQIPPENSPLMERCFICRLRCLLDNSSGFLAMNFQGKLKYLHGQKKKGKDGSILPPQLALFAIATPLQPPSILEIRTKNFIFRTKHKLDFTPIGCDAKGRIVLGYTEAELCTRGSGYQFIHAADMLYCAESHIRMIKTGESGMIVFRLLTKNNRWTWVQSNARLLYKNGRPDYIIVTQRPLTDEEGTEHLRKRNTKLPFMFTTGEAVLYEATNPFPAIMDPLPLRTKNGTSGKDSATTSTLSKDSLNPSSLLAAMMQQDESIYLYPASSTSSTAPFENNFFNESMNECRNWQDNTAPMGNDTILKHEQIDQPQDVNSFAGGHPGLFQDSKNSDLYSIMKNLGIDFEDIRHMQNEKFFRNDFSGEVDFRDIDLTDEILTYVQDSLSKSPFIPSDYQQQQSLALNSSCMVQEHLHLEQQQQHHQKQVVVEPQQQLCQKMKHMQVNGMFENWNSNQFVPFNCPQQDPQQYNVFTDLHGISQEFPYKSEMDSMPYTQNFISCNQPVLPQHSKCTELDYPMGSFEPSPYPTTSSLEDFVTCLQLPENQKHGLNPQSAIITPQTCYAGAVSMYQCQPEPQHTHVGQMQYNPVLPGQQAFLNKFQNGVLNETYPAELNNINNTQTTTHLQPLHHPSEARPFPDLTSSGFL
Outline: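 HepG2 cells transiently transfected with cis-element-driven multiplexed reporter transcription units; endogenous transcription factor activity measured as reporter mRNA 24 h after dosing. RT-PCR, 6-FAM labelling, HpaI digestion, capillary electrophoresis; bidirectional fitting versus DMSO baseline.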

[5] = ATG_AP_1_CIS: Attagene CIS-FACTORIAL HepG2 Assay for human Activator Protein 1 (AP-1) (AID 2282931); conditions: HepG2 Attagene cis-factorial AP-1 reporter mRNA; actives raise or lower the signal
Outline: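 We transfected HepG2 cells transiently with a set of cis-regulated reporter transcription units, dosed them for 24 h, and quantified reporter mRNA via RT-PCR and capillary electrophoresis, scoring gain or loss of signal relative to DMSO.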

[6] = ATG_AP_2_CIS: Attagene CIS-FACTORIAL HepG2 Assay for human Activator Protein 2 (AP-2) (AID 2282932); conditions: HepG2 AP-2 cis-reporter, Attagene transcription factor profiling; actives raise or lower the signal
Outline: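 Cells (HepG2) transfected with promoter-driven reporter constructs, treated 24 h. Total RNA reverse-transcribed, reporter cDNA PCR-amplified, FAM-labelled by primer extension, digested, resolved by capillary electrophoresis. Activity fitted both directions versus DMSO.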

[7] = ATG_BRE_CIS: Attagene CIS-FACTORIAL HepG2 Assay for human Bone Morphogenetic Protein (BMP) Response Element (BRE) (AID 2282933); conditions: HepG2 BMP response element reporter, Attagene transcription factor profiling; actives raise or lower the signal
Outline: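 Transient MRTU transfection of human HepG2 liver cells; 24 h compound treatment; total RNA isolated, reverse-transcribed, PCR-amplified, 6-FAM labelled, HpaI-cut, capillary electrophoresis. DMSO = negative control/baseline, bidirectional fit.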

[8] = molecular target: Retinoic acid receptor alpha (Homo sapiens) (UniProt P10276); experiment: ATG_DR5_RAR_CIS: Attagene CIS-FACTORIAL HepG2 Assay for human Retinoic Acid Receptor Alpha (RARE), DR5 submotif (AID 2282934); conditions: HepG2 Attagene cis-factorial RARE DR5 reporter, mRNA; actives raise or lower the signal;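 as to AC50: reporter responds to endogenous RAR alpha beta and gamma in HepG2 not RARA alone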
Sequence of Retinoic acid receptor alpha (Homo sapiens) (P10276 whole entry, looked up): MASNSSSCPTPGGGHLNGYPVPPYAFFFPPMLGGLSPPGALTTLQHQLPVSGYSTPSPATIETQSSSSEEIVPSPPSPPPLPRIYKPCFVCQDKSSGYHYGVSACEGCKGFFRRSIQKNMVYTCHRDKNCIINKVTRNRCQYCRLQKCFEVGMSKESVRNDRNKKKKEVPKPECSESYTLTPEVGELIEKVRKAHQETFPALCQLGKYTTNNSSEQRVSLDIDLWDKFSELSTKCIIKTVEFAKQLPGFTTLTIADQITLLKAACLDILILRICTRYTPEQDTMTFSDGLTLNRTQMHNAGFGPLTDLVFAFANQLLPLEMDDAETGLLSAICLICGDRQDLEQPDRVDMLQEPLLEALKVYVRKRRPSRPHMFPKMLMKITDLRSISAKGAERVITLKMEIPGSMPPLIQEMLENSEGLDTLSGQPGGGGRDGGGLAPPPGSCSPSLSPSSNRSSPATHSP
Outline: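 HepG2 cells transiently transfected with multiplexed reporter units under cis (DR5 RARE) promoters, so endogenous transcription factor activity is measured. After 24 h compound exposure, reporter mRNA is quantified by RT-PCR with fluorescent labelling and capillary electrophoresis; bidirectional fitting versus DMSO.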

[9] = molecular target: Transcription factor E2F1 (Homo sapiens) (UniProt Q01094); experiment: ATG_E2F_CIS: Attagene CIS-FACTORIAL HepG2 Assay for human E2F Transcription Factor 1 (AID 2282935); conditions: HepG2 Attagene cis-reporter, E2F reporter RNA transcripts; actives raise or lower the signal
Sequence of Transcription factor E2F1 (Homo sapiens) (Q01094 whole entry, looked up): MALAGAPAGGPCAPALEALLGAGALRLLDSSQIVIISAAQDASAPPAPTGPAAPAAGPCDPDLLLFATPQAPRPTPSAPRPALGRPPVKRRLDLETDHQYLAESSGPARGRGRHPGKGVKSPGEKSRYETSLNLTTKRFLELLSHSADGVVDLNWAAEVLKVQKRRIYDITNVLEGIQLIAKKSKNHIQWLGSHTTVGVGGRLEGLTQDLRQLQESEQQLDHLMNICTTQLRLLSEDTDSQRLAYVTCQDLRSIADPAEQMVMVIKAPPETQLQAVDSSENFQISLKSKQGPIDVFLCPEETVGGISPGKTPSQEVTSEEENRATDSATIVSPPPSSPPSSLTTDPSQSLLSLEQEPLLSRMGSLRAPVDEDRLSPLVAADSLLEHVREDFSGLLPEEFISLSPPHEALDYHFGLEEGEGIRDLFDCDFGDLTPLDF
Outline: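 First, HepG2 cells were transfected with reporter transcription units. Next, they were dosed for 24 h. Then RNA was isolated, converted to cDNA, PCR-amplified, FAM-labeled, HpaI-digested and analyzed by capillary electrophoresis.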

[10] = ATG_E_Box_CIS: Attagene CIS-FACTORIAL HepG2 Assay for human Enhancer Box (E-box) (AID 2282936); conditions: HepG2 E-box cis-reporter transcription, actives raise or lower the signal
Outline: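 Endogenous transcription factor activity was sensed in human HepG2 liver cells through transfected cis-promoter reporter units. After 24 h of dosing, total RNA was reverse-transcribed and reporter cDNA resolved by capillary electrophoresis.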

[11] = ATG_M_61_CIS: Attagene CIS-FACTORIAL HepG2 Assay for M61 Transcription Factor (Internal Marker) (AID 2282937); conditions: HepG2 Attagene CIS-FACTORIAL M61 internal marker reporter; actives raise or lower the signal
Outline: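 Multiplexed reporter mRNA assay, HepG2 human hepatoma cells, 24 h treatment. Signal: FAM-labelled, HpaI-digested RT-PCR fragments by CE. Fit: bidirectional, baseline DMSO.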

[12] = ATG_EGR_CIS: Attagene CIS-FACTORIAL HepG2 Assay for human Early Growth Response 1 (EGR1) (AID 2282938); conditions: HepG2 Attagene CIS-FACTORIAL EGR reporter mRNA; actives raise or lower the signal
Outline: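 Multiplexed cis-reporter system in human hepatoma HepG2 cells, transiently transfected. Cells are dosed for 24 h; reporter transcripts are amplified, fluorescently tagged and sized by capillary electrophoresis, with DMSO as negative control.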

[13] = ATG_M_19_CIS: Attagene CIS-FACTORIAL HepG2 Assay for M19 Transcription Factor (Internal Marker) (AID 2282939); conditions: HepG2 Attagene CIS-FACTORIAL M19 internal marker reporter; actives raise or lower the signal
Outline: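 Transfect HepG2 with MRTU reporter library → dose chemical, 24 h → isolate total RNA, reverse-transcribe with oligo(dT) → PCR, 6-FAM label, HpaI cut (2 h, 37 C) → capillary electrophoresis. Bidirectional fit vs DMSO.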

[14] = ATG_ERE_CIS: Attagene CIS-FACTORIAL HepG2 Assay for Estrogen Response Element (ERE) (AID 2282940); conditions: HepG2 ERE cis-reporter, Attagene RNA transcript; actives raise or lower the signal
Outline: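 Transient MRTU transfection of human HepG2; cis-element promoters; 24 h dosing; total RNA → RT (oligo dT) → PCR → 6-FAM primer extension → HpaI digest → CE fluorescence. Bidirectional fit, DMSO baseline.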

[15] = ATG_Ets_CIS: Attagene CIS-FACTORIAL HepG2 Assay for human Erythroblast Transformation Specific (ETS) (AID 2282941); conditions: HepG2 ETS cis-reporter transcription, actives raise or lower the signal
Outline: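 Cis-regulated reporter mRNA induction in HepG2 (transient transfection), 24 h exposure, RT-PCR plus capillary electrophoresis detection; DMSO serves as negative control and baseline.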

[16] = molecular target: Hepatocyte nuclear factor 3-beta (Homo sapiens) (UniProt Q9Y261); experiment: ATG_FoxA2_CIS: Attagene CIS-FACTORIAL HepG2 Assay for human Forkhead box A2 (FOXA2) (AID 2282942); conditions: HepG2 cis-reporter transcription factor activity, 24 h; actives raise or lower the signal
Sequence of Hepatocyte nuclear factor 3-beta (Homo sapiens) (Q9Y261 whole entry, looked up): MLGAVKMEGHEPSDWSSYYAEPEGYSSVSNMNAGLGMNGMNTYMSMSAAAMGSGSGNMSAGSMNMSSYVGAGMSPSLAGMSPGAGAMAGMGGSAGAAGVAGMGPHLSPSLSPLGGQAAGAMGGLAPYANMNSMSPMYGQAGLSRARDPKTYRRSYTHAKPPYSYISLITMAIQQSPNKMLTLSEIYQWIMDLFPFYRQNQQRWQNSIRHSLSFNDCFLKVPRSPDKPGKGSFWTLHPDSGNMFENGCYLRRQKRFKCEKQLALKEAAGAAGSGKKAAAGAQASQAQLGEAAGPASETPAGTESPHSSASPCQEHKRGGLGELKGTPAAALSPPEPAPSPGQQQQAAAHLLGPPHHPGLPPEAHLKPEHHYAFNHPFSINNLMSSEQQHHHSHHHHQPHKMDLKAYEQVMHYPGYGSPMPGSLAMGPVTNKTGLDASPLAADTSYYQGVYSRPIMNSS
Outline: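 Multiplexed cis-element reporter assay in transiently transfected HepG2. Twenty-four hours post-dosing, RNA was reverse-transcribed, amplified, FAM-labelled, HpaI-digested and separated by CE. Activity gain or loss relative to DMSO.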

[17] = ATG_FoxO_CIS: Attagene CIS-FACTORIAL HepG2 Assay for human Forkhead box O (FoxO) (AID 2282943); conditions: HepG2 Attagene cis-reporter, FoxO element, mRNA; actives raise or lower the signal
Outline: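 HepG2 cells transiently transfected with cis-promoter-driven multiple reporter transcription units; 24 h after chemical dosing, reporter mRNA quantified by RT-PCR, fluorescent primer extension, HpaI digestion and capillary electrophoresis. Bidirectional fitting versus DMSO baseline.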

[18] = ATG_GATA_CIS: Attagene CIS-FACTORIAL HepG2 Assay for human GATA Binding Protein (AID 2282944); conditions: HepG2 GATA cis-element reporter, Attagene multiplex mRNA; actives raise or lower the signal
Outline: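 Transient MRTU transfection, HepG2, 24 h compound exposure. Total RNA → oligo(dT) RT → PCR → 6-FAM primer extension → HpaI cut → CE. Bidirectional fit vs DMSO.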

[19] = ATG_GLI_CIS: Attagene CIS-FACTORIAL HepG2 Assay for human Zinc Finger Protein GLI1 (AID 2282945); conditions: HepG2, Attagene cis-factorial reporter mRNA, GLI element; actives raise or lower the signal
Outline: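 HepG2 cells transiently transfected with cis-promoter multiplexed reporter units report endogenous transcription factor activity. After 24 h chemical exposure, reporter mRNA was quantified by RT-PCR, 6-FAM labelling, HpaI digestion and capillary electrophoresis, with bidirectional fitting against DMSO.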

[20] = molecular target: CCAAT/enhancer-binding protein beta (Homo sapiens) (UniProt P17676); experiment: ATG_C_EBP_CIS: Attagene CIS-FACTORIAL HepG2 Assay for human CCAAT/Enhancer Binding Protein (C/EBP) beta (AID 2282927); conditions: HepG2 Attagene cis-factorial transcription factor reporter; actives raise or lower the signal
Sequence of CCAAT/enhancer-binding protein beta (Homo sapiens) (P17676 whole entry, looked up): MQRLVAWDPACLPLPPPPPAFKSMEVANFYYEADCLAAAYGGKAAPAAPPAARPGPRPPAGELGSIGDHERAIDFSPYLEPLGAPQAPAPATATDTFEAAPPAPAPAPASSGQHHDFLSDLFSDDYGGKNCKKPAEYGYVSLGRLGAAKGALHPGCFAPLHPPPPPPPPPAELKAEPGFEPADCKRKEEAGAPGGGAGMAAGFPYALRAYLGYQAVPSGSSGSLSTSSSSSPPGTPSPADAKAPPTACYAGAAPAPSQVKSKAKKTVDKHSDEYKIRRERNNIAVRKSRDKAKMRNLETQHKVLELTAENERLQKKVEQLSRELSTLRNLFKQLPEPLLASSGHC
Outline: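 RT-PCR/capillary electrophoresis fluorescence of reporter mRNA, 24 h post-dose, in HepG2 cells carrying transfected cis-promoter reporter units. Bidirectional curve fitting against DMSO baseline captures gain or loss of signal.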

Measured: AC50

CCCCCc1ccc(Cl)cc1
active: [2] 66.4 µM | [8] 84.1 µM | [9] 61.5 µM
not listed: [20]
inactive: all other assays above

O=S(=O)(Oc1ccc(Cl)cc1Cl)c1ccccc1
active: [2] 46.7 µM | [3] 48.8 µM | [7] 61.4 µM | [14] 7.97 µM
not listed: [20]
inactive: all other assays above

Cc1cc(C)c(C)c(O)c1
not listed: [20]
inactive: all other assays above

C=CCOCC(O)CCl (configuration not stated)
not listed: [6] | [18] | [20]
inactive: all other assays above

CC=CC(F)(F)C(F)(F)C(F)(F)F
not listed: [6] | [20]
inactive: all other assays above

CN1C(=O)N(C)C(O)C1O (configuration not stated)
not listed: [11] | [20]
inactive: all other assays above

CCCNC(=O)NS(=O)(=O)c1ccc(Cl)cc1
not listed: [11] | [18] | [20]
inactive: all other assays above

c1cc(C(c2ccc(OCC3CO3)cc2)C(c2ccc(OCC3CO3)cc2)c2ccc(OCC3CO3)cc2)ccc1OCC1CO1 (configuration not stated)
active: [1] 30.7 µM | [2] 64.3 µM | [3] 33.1 µM | [12] 39.5 µM
not listed: [20]
inactive: all other assays above

CCOC(=O)Cc1cccc2ccccc12
active: [8] 39.5 µM
not listed: [20]
inactive: all other assays above

C=CC(=O)OCCOC1C2CCC1C1CC=CC12 (configuration not stated)
not listed: [2] | [4] | [6] | [11] | [16]
inactive: all other assays above

C=COCCCC
not listed: [4] | [9] | [20]
inactive: all other assays above

CC(C)c1ccc2c(c1)CC[C@H]1[C@](C)(CN)CCC[C@]21C
active: [2] 5.78 µM | [3] 5.39 µM | [5] 5.99 µM | [7] 5.7 µM | [8] 6.12 µM | [12] 5.35 µM | [18] 5.79 µM
not listed: [4] | [6] | [9] | [20]
inactive: all other assays above

CCCCCCCCCCCCCOP(=O)(O)O
not listed: [20]
inactive: all other assays above

C=CC(=O)NC(C)(C)CS(=O)(=O)O
active: [7] 15.8 µM
not listed: [6] | [20]
inactive: all other assays above

Cc1ccc(C(C)c2ccc(C)c(C)c2)cc1C
active: [3] 117 µM | [5] 48.7 µM | [19] 146 µM
not listed: [2] | [16] | [20]
inactive: all other assays above

From PubChem BioAssay (EPA / NIEHS)
